According to PubChem BioAssay AID463173 (ICCB-Longwood Screening Facility, Harvard Medical School, 2010):
Screen size: about 52,000 compounds; about 1,700 (3.3%) were called active. This is one part of a sample in which actives are shown more often than they occur. Unmarked numbers belong to inactive results. No stated cut-off is given here; in the data, active means survival mostly below about 52% (no sharp cut-off); inactive means mostly above about 56%.

system: Wild type; assay: S. aureus survival, RN4220 and DeltatarO strains – OD600, teichoic acid synthesis inhibitors, primary screen (AID 463173); details: S. aureus RN4220 wild type/DeltatarO growth, OD600, 18 h, stronger effect = lower value, screened at 18.75 µg/mL (by protocol)

Row | SMILES | survival
1 | CCN(C(=O)c1sc2cc(OC)ccc2c1Cl)c1ccccc1 | -9% (active)
2 | CCc1ccc(CNC(=O)CCSCc2ccccc2F)cc1 | 70%
3 | COC(=O)c1ccc(Nc2ncnc3c2cnn3C)cc1 | 81%
4 | COc1ccc(-n2ccnc(NCc3ccccc3OC)c2=O)cc1 | 85%
5 | Cc1ccc(CN2CCC(CNC(=O)c3cnn(-c4ccccc4)c3C3CCN(C(=O)OC(C)(C)C)CC3)CC2)cc1 | 73%
6 | CCCCOc1ccccc1Cn1c(=O)sc2ccccc21 | -4% (active)
7 | CCOC(=O)c1cnc2c(ccc3ccccc32)c1Nc1ccccc1O | 74%
8 | O=C(c1ccccc1)n1nc(-c2ccccc2)nc1NCc1ccc(F)cc1 | -4% (active)
9 | COc1cc(OC)c(NC(=O)c2cnn(-c3cccc(Cl)c3C)c2C2CCN(C(=O)OC(C)(C)C)CC2)cc1Cl | 53%
10 | Cc1ccc(-c2nc(CS(=O)CC(=O)NCc3ccccc3Cl)c(C)o2)cc1 (stereo unspecified) | 72%
11 | O=C(COCc1cc(-c2cccs2)on1)Nc1cccc(O)c1 | -3% (active)
12 | Cc1nc2cc(C(=O)NCCC3=CCCCC3)ccc2n1-c1ccc(Br)cc1 | 75%
13 | CCOC(=O)c1cc2oc(C)cc2n1CCCN1C(=O)c2ccccc2C1=O | -1% (active)
14 | Cc1ccc2ccc3cc(C(=O)N4CCN(c5ccccc5)CC4)nc3c2[nH]1 | 128%
15 | COc1ccc(OC)c(CC2C(=O)Nc3ccc(Br)cc32)c1 (stereo unspecified) | 84%
16 | CCOC(=O)c1cccc(NC(=O)CCSCCc2ccccn2)c1 | 68%
17 | CC(C)(C)OC(=O)N1CCC(c2c(C(=O)N3CCN(c4ncccn4)CC3)cnn2-c2ccc(F)cc2F)CC1 | 1% (active)
18 | Cc1cc2nn(-c3ccccc3)nc2cc1NC(=O)c1cccc2c(Cl)cccc12 | 70%
19 | CCCCNC(=O)c1[nH]c2ccccc2c1Sc1ccc(C)cc1 | 83%
20 | O=C(CSc1nc(=O)n(Cc2ccco2)c2c1CCC2)NCc1ccccc1 | 72%
21 | CCOC(=O)c1c(NC(=O)CS(=O)(=O)c2ccc(C)cc2)sc2c1CCCCC2 | 87%
22 | COc1ccccc1CNC(=O)c1cnc2sc(N3CCOCC3)nn2c1=O | 153%
23 | CCOc1ccc2c(c1)[C@@H]1C=CC[C@@H]1[C@H](c1ccccc1Cl)N2 | 0% (active)

Row | SMILES | survival
24 | Cc1ccc(Cn2ccc(NC(=O)c3cc(-c4ccc(Cl)c(Cl)c4)on3)n2)cc1 | 74%
25 | Cc1[nH]n2c(=O)cc(-c3ccc(Cl)cc3)nc2c1-c1ccccc1 | -17% (active)
26 | O=C(CSc1nc2nccnc2c(=O)n1CCc1c[nH]c2ccccc12)Nc1ccc(F)cc1 | 42%
27 | CCCc1nn2c(=O)cc(COC(=O)c3ccc(NC(=O)COc4ccccc4F)cc3)nc2s1 | 121%
28 | COc1cc(OC)c(NC2(c3ccccc3)C(=O)c3ccccc3C2=O)cc1Cl | 65%
29 | Cc1ccccc1CNC(=O)c1ccc(Cn2c(SCc3cccc(F)c3)nc3cccnc32)cc1 | 70%
30 | CC(CC(=O)Nc1ccc(Br)cc1F)S(=O)(=O)c1ccc2c(c1)NC(=O)CO2 (stereo unspecified) | 63%
31 | COc1cccc(Cn2c(=O)n(Cc3ccccc3)c(=O)c3c2c2cc(OC)ccc2n3C)c1 | 57%
32 | O=C(Nc1ccc(C(=O)OCc2cc(=O)n3nc(C4CC4)sc3n2)cc1)c1ccccc1 | 70%
33 | CCc1cccc(C)c1NC(=O)c1cc(S(=O)(=O)N2CCN(c3ccccc3)CC2)ccc1F | 73%
34 | CCc1ccc(C(=O)c2cn(CC(=O)Nc3ccc4c(c3)OCCO4)c3ccc(C)cc3c2=O)cc1 | 84%
35 | Cc1ccc(Cl)cc1N1CCN(CCCNC(=O)c2nnc(Cc3cccc(Cl)c3)o2)CC1 | 12% (active)
36 | Cc1cccc(Cc2c(C)nc3nc(SCc4ccccc4C)nn3c2C)c1 | 87%
37 | CCCN(CCC)CC(O)Cn1cc(/C=C/C(=O)c2ccc(C)cc2)c2ccccc21 (stereo unspecified) | -1% (active)
38 | CSc1cccc(NC(=O)N2CCN(c3cc(-c4noc(C)n4)ccc3C)CC2)c1 | 74%
39 | COc1ccc(N2CC(NC(=O)c3ccco3)CC2=O)cc1 (stereo unspecified) | 49%
40 | COc1cc(NC(=O)CSc2nc3ncccc3o2)cc(OC)c1 | 57%
41 | Cc1ccccc1NS(=O)(=O)c1ccc2c(c1)NC(=O)CCS2 | 57%
42 | CCOC(=O)c1c(C)n(-c2ccccc2)c2ccc(OC(=O)COc3ccc(Cl)cc3)cc12 | 78%
43 | CCOc1ccc(-c2c(C)nn3c(C)c(C(=O)NCCN(C)C)cnc23)cc1OCC | 87%
44 | COc1ccc(NC(=O)[C@H](Cc2ccccc2)N2Cc3ccccc3C2=O)cc1OC | 94%
45 | CCOC(=O)Cn1c(=O)n(-c2ccccc2OC)c2nc(-c3cccc(F)c3)nc(C(N)=O)c21 | 57%
46 | CCOc1cccc(C2c3c(-c4cc(C)ccc4O)n[nH]c3C(=O)N2Cc2ccco2)c1 (stereo unspecified) | 27%

Row | SMILES | survival
47 | Cc1cc(C)n(-c2nc3ccccc3nc2Nc2cccc(C(F)(F)F)c2)n1 | 86%
48 | COc1ccc(C)cc1NC(=O)Nc1cccc(OCc2cc(=O)n3ccc(C)cc3n2)c1 | 73%
49 | NS(=O)(=O)c1ccc(CCNC(=O)c2ccc3nc(Cc4ccccc4)oc3c2)cc1 | 81%
50 | O=S(=O)(c1ccc(F)cc1)N(CC(O)Cn1c2ccccc2c2ccccc21)c1ccccc1 (stereo unspecified) | 63%
51 | CCCCN(CC)CCNC(=O)c1cc2c(-c3ccc(Cl)cc3)nn(C)c2s1 | 5% (active)
52 | CCCN(C(=O)C(C)C)c1nnc(-c2cc(OC)c(OC)c(OC)c2)s1 | 120%
53 | Cc1ccc(-c2cc3ncc(C(=O)c4cc(Cl)c(C)cc4O)cn3n2)cc1 | 91%
54 | CCCCn1c(NCc2ccc(OC)cc2O)nc2ccccc21 | 88%
55 | O=C1N(Cc2ccccc2)c2ccccc2C1(O)c1c[nH]c2ccccc12 (stereo unspecified) | 67%
56 | Cc1ccc(N2CCN(C(=O)c3c(C)oc4ncnc(N5CCOCC5)c34)CC2)c(C)c1 | 83%
57 | COc1ccc(OC)c(C2Nc3c(C)cc(C)cc3-c3cc(C)nn32)c1 (stereo unspecified) | -14% (active)
58 | CC1CCN(C(=O)CSc2nc3ccccc3nc2Cc2ccccc2)CC1 | 73%
59 | Cc1ccc(-c2c(C(=O)NCCc3ccccc3)oc(=O)c3ccccc23)cc1 | 79%
60 | COc1ccc(-c2cc(C(=O)Oc3ccccc3)c3cc(C)ccc3n2)cc1 | 11%
61 | C/C(=N\Nc1nc2sc3c(c2c2ncnn12)CC(C)(C)OC3)C(=O)O | 102%
62 | CCCCC(=O)N1c2ccccc2C(C)(c2ccccc2)CC1(C)C (stereo unspecified) | -2% (active)
63 | CCCCSCCCNC(=O)c1cc(-c2cccnc2)nc2ccc(S(=O)(=O)N3CCC(C)CC3)cc12 | 89%
64 | Cc1ccc(C(C)C)c(OCCCn2c(=O)oc3ccccc32)c1 | -2% (active)
65 | Cc1ccsc1CN(Cc1ccco1)C(=O)c1ccc(Cl)cc1 | 65%
66 | COc1ccccc1Nc1nc2c(S(=O)(=O)c3ccc(C(C)C)cc3)nnn2c2ccsc12 | 116%
67 | Cc1ccc2c(=O)c(C(=O)c3ccccc3)cn(CC(=O)Nc3ccccc3C)c2n1 | 65%
68 | Cc1ccc(OCCCCn2c(CCNC(=O)C(C)(C)C)nc3ccccc32)cc1 | 76%
69 | COc1ccccc1N1CCN(C(=O)CN2C(=O)COc3ccc(S(=O)(=O)N4CCC(C)CC4)cc32)CC1 | 98%

Row | SMILES | survival
70 | COc1ccc(NC(=O)c2cc3c(s2)-c2c(C)cccc2OC3)c(OC)c1 | 78%
71 | CCOC(=O)c1cccnc1SCC(=O)N(CC)c1cccc(C)c1 | 70%
72 | O=C(O)CN1C(=O)/C(=C\c2ccccc2)SC1=S | 102%
73 | Cc1ccc(/C=N/NC(=O)C2=NNC(=O)C2C)o1 (stereo unspecified) | 107%
74 | O=[N+]([O-])c1cc(-c2nc(-c3ccccn3)no2)ccc1NCc1ccccc1 | 73%
75 | COc1ccc(C(C)=O)cc1CSc1nc(NCCc2ccccc2)c2ccccc2n1 | 47%
76 | COc1ccc(NC(=O)c2oc3ccccc3c2NC(=O)c2cc(C)cc(C)c2)c(OC)c1 | 79%
77 | CCN1CCN(c2cc(C)c3cc(NC(=O)c4ccc(OC)c(OC)c4)ccc3n2)CC1 | 65%
78 | CCOC(=O)c1sc2cccc(F)c2c1S(=O)(=O)Nc1ccccc1F | 124%
79 | COc1cc(Nc2nc3ccc(Cl)cc3nc2-n2nc(C)cc2C)cc(OC)c1 | 93%
80 | CCCN(C(=O)CCc1nc(-c2ccc(OC)cc2)no1)c1ccccc1F | 0% (active)
81 | CC(C)(C)C(=O)Nc1ccc(-c2nc3ccc(NC(=O)C(C)(C)C)cc3[nH]2)cc1 | 148%
82 | Cc1ccccc1CNC(=O)C1CCN(c2nn3cc(-c4ccc(F)cc4)nc3s2)CC1 | 66%
83 | CC(C)(C)c1ccc(-c2noc(CCC(=O)Nc3cccc(Cl)c3)n2)cc1 | 87%
84 | CCCCc1nn2c(=O)cc(COC(=O)c3ccccc3C)nc2s1 | 72%
85 | CCOc1ccccc1CNC(=O)Cn1ncn2nc(-c3cccs3)cc2c1=O | 93%
86 | Cc1ccc2cc(CN(CC3CCCO3)C(=O)C(F)(F)F)c3nnnn3c2c1C (stereo unspecified) | 115%
87 | O=C(Nc1ccc(F)cc1)Nc1csc2c1CCCC2 | 12%
88 | CCN(c1ccc(OC)cc1)S(=O)(=O)c1ccc2[nH]c(=O)ccc2c1 | 72%
89 | CC1(c2ccccc2)CC(C)(C)N(C(=O)c2ccccc2Cl)c2ccccc21 (stereo unspecified) | -2% (active)
90 | COc1cc2ccccc2cc1C(=O)Nc1cccc(-c2nc3ccccc3o2)c1 | 1% (active)
91 | COc1ccc2c(C)cc(SCC(=O)Nc3nsc(-c4ccc(C(C)(C)C)cc4)n3)nc2c1 | 5% (active)
